Source: ChEMBL document CHEMBL3988442, “University of Dundee, Small-Polar-MMV Screening Library” (2021)
Among all 69,000 compounds or so, about 950 (1.4%) showed an effect of 50% or more. Only a selection was taken, and strong results are over-represented in it overall.

What follows are molecules tested on Mycobacterium tuberculosis (assay: Cornell M. t heat shock assay; further: in the data most compounds retested in dose-response had high values).
Assay type: functional, organism-based
Parameters: dose or concentration left out as unconfirmed
`Cc1noc(C)c1CN1CCO[C@H]2CN(C(=O)N3CCCC3)C[C@H]21.O=C(O)C(F)(F)F` was tested, and the “Percent Effect” value was -20.16%. For `Cl.Cn1ccnc1C1(O)CCN(C(=O)Cc2ccccc2)CC1`, the “Percent Effect” value was -18.55%. `COCCNC(=O)c1cc(-c2cc[nH]n2)n2ccccc12.O=C(O)C(F)(F)F` was tested, and the “Percent Effect” value was -6.749%. In the case of `CCn1ncc2c1CN(C(=O)c1cscn1)CC2COC.O=C(O)C(F)(F)F` (stereo unspecified), the “Percent Effect” value is reported as 5.615%. In the case of `c1ccc(-c2nc(SCc3nnc(C4CC4)o3)n[nH]2)nc1`, the “Percent Effect” value is reported as 78.14%. With `CC(Nc1cccc(COCc2ccco2)c1)C(=O)NC(N)=O` (stereo unspecified) the “Percent Effect” value was 0.6149%. For `COCCN(C)c1ccc(NCc2ccsc2)nc1`, the “Percent Effect” value was 90.49%. With `CCN1CCC2(CC1)OCCN2C(=O)c1cc(Cl)c(OC)c(Cl)c1.Cl` the “Percent Effect” value was 13.79%. For `Cc1cnn(CCNCc2ccc(OCc3csc(C)n3)cc2)c1`, the “Percent Effect” value was 5.493%. `CCOc1ccnc(N2CCN(Cc3ncccc3C)CC2)n1` was tested, and the “Percent Effect” value was 17.62%. `Cc1nc(CN2CCc3ncnc(-c4cccnc4)c3CC2)cs1.O=C(O)C(F)(F)F.O=C(O)C(F)(F)F` was tested, and the “Percent Effect” value was -25.69%. `CC(C)N(C)CC(=O)Nc1nccn1Cc1ccccc1Cl` was tested, and the “Percent Effect” value was 70.24%. `O=C(CCN1CCCN(c2nccs2)CC1)NCC1CCCCC1` was tested, and the “Percent Effect” value was 0.6887%. For `Cc1nn(C)cc1CN1CCCCCC1c1ccccc1Cl` (stereo unspecified), the “Percent Effect” value was -8.916%. In the case of `Cc1ccc(CN2CCC[C@]3(C(=O)O)CN(C)C[C@@H]3C2)s1.O=C(O)C(F)(F)F.O=C(O)C(F)(F)F`, the “Percent Effect” value is reported as 10.8%. With `Cn1cc(CN2CCc3c(nc(-c4ccccn4)[nH]c3=O)C2)cn1` the “Percent Effect” value was -205.6%. For `COCC1CN(C(=O)Cc2cccs2)Cc2nnn(CC3CC3)c21` (stereo unspecified), the “Percent Effect” value was -31.31%. In the case of `CC(C)N1CCc2nnc(COc3cncnc3)n2CC1.O=C(O)C(F)(F)F`, the “Percent Effect” value is reported as -11.8%. For `CC(C)(C)c1ccc(OCC(=O)O)c(CN2C[C@H]3C[C@H](O)C[C@H]3C2)c1`, the “Percent Effect” value was -6.021%. `CCN1CCn2c(C)cnc2C12CCN(C(=O)c1ccco1)CC2.O=C(O)C(F)(F)F.O=C(O)C(F)(F)F` was tested, and the “Percent Effect” value was -2.925%. `Cc1ncc(CN2CCCN(Cc3noc(C4CC4)n3)CC2)s1` was tested, and the “Percent Effect” value was 6.148%. With `NC(=O)CC1CC2(CCNCC2)c2cc(F)ccc21.O=C(O)C(F)(F)F` (stereo unspecified) the “Percent Effect” value was 15.23%. `CC(=O)N1CCc2c(nc(N(C)C)nc2NCCc2cccs2)C1` was tested, and the “Percent Effect” value was 53.71%. For `Cc1ccc(N2C[C@@H]3OCCN(CC4CC4)[C@@H]3C2)nn1.O=C(O)C(F)(F)F`, the “Percent Effect” value was 21.44%. For `Cc1ccc(C(=O)N2Cc3c(CN4CCCCC4)nn(C)c3C2)cc1F.O=C(O)C(F)(F)F`, the “Percent Effect” value was -32.35%. With `COCCNC(=O)Cn1ccc2ccc(F)cc21` the “Percent Effect” value was 14.54%. For `CC(Cn1cccn1)NCc1ccc(OCc2ccncc2)cc1` (stereo unspecified), the “Percent Effect” value was -3.58%. For `O=C(O)C(F)(F)F.O=C(O)C(F)(F)F.c1cncc(OC[C@@H]2CC[C@H]3[C@H](CCN3Cc3cccs3)O2)c1`, the “Percent Effect” value was -169%. For `COCCNC(=O)c1sc2ccccc2c1C1CCC(CN)CC1.Cl` (stereo unspecified), the “Percent Effect” value was 16.29%. In the case of `Cc1ccc(N2CCO[C@H]3CN(Cc4ccc(F)cc4)C[C@H]32)nn1.O=C(O)C(F)(F)F.O=C(O)C(F)(F)F`, the “Percent Effect” value is reported as -13.42%. For `COc1ccccc1N1CCN(C(=O)Cn2nc(C)cc2C)CC1(C)C`, the “Percent Effect” value was 8.115%. With `CNc1ncc2c(n1)CN(Cc1ccc(Cl)cc1)C2=O` the “Percent Effect” value was -7.307%. For `COc1c(CNC2CCCOc3ccc(F)cc32)c(C(C)C)nn1C.Cl` (stereo unspecified), the “Percent Effect” value was -10.1%. For `Cc1ccc(N2CCC3(CC2)CNC(=O)CO3)nn1.O=C(O)C(F)(F)F`, the “Percent Effect” value was -15.23%. With `O=C(O)C(F)(F)F.O=C([C@H]1C[C@H]2OCC[C@H]2N(CCc2ccccc2)C1)N1CCCO1` the “Percent Effect” value was -5.073%. For `Cc1nnc(N2CCOC(C)(C(=O)N(C)C)C2)c2ccccc12` (stereo unspecified), the “Percent Effect” value was 0.5691%. In the case of `COc1ccc(NC(=O)C2OC(c3cccs3)=NN2C(C)=O)cc1OC` (stereo unspecified), the “Percent Effect” value is reported as 54.99%. For `COc1ccc2c(c1)CN(Cc1nc3c(cnn3C)c(=O)[nH]1)CC2`, the “Percent Effect” value was -0.696%. `COc1ccc2c(c1)CN(Cc1ccco1)C(=O)CCN2` was tested, and the “Percent Effect” value was 54.29%. `Cn1ccnc1-c1noc(NCc2ccc(Br)cc2)n1` was tested, and the “Percent Effect” value was -1.325%. With `Cl.NC(CC1CCCC1)c1ccccc1` (stereo unspecified) the “Percent Effect” value was -17.85%. For `Cc1cnn(CC2CCCN2Cc2nccn2C)c1` (stereo unspecified), the “Percent Effect” value was 15.87%. In the case of `Cc1ccccc1C(=O)N1CC[C@@H](N(C)C)[C@@H]1Cc1cnn(C)c1.O=C(O)C(F)(F)F`, the “Percent Effect” value is reported as -16.62%. With `CCN(CC)CCN1CC[C@H]2OCC[C@@]2(C(=O)N2CCOCC2)C1.O=C(O)C(F)(F)F.O=C(O)C(F)(F)F` the “Percent Effect” value was 6.776%. For `CS(=O)(=O)N1CCN(c2ccnc(N3CCCCC3)n2)CC1`, the “Percent Effect” value was 54.19%. For `COc1cccc(N2Cc3nc(=O)n(Cc4cccc(F)c4)n3C2=O)c1`, the “Percent Effect” value was 19.15%. In the case of `CCOCC(=O)Nc1nccn1Cc1ccccc1Cl`, the “Percent Effect” value is reported as 94.36%. With `Cc1ccc(C(=O)Nc2cn[nH]c2)cc1` the “Percent Effect” value was -8.204%. With `CC(=O)Nc1ccc(OCc2noc(C(=O)N3CCCCC3)n2)cc1` the “Percent Effect” value was 65.04%. For `CCN1C[C@H]2C[C@H](C(=O)NCc3cccnc3)[C@@H](C1)O2`, the “Percent Effect” value was -4.927%. `O=C(O)C(F)(F)F.O=C([C@@H]1CCO[C@@H]2CCN(CCc3ccccc3)C[C@@H]21)N1CCCC1` was tested, and the “Percent Effect” value was -24.53%. `CO[C@H]1CCN(C(=O)c2ccsc2)[C@@H]2CN(CC3CC3)C[C@H]12.O=C(O)C(F)(F)F` was tested, and the “Percent Effect” value was -4.831%. In the case of `CSc1nc(N)c2c(n1)N=C1COC(O)=C1C2c1cccc(Cl)c1` (stereo unspecified), the “Percent Effect” value is reported as 2.564%. In the case of `COCC1COCCC12CCN(Cc1nccs1)CC2.O=C(O)C(F)(F)F` (stereo unspecified), the “Percent Effect” value is reported as 8.236%. In the case of `c1ccc(CCN2CCCC2c2cccc(Nc3nccs3)n2)cc1` (stereo unspecified), the “Percent Effect” value is reported as 104.9%. With `CCOCc1cccc(S(=O)(=O)Nc2ncc(C)s2)c1` the “Percent Effect” value was 52.82%. In the case of `Cc1ccc(CN(CCCn2ccnc2)Cc2c[nH]cn2)s1.O=C(O)CC(O)(CC(=O)O)C(=O)O`, the “Percent Effect” value is reported as -3.628%. In the case of `O=C(N[C@@H]1CN(Cc2c[nH]nc2-c2ccccc2)C[C@H]1O)c1cc[nH]n1`, the “Percent Effect” value is reported as 1.707%. With `COc1cccc(CN2CCc3nc4ccsc4c(=O)n3CC2)c1.Cl` the “Percent Effect” value was -5.651%. `CCc1cccc2c(CC(=O)N(C)CCN(C)C)c(C)[nH]c12.O=C(O)CC(O)(CC(=O)O)C(=O)O` was tested, and the “Percent Effect” value was 1.394%. In the case of `COC(=O)N1CCC(Nc2cccc(F)c2C(C)=O)C1` (stereo unspecified), the “Percent Effect” value is reported as 10.56%. `CCc1[nH]c2c(CNc3cc(C)nc(NC)n3)cc(C)cc2c1C` was tested, and the “Percent Effect” value was 100.4%. `Cc1nc(CO[C@@H]2CN(Cc3ccccn3)[C@@H]3COC[C@@H]32)cs1` was tested, and the “Percent Effect” value was -33.39%. For `Cc1cc(NCCc2nc(C)c[nH]2)nc(-c2ccccc2O)n1`, the “Percent Effect” value was 7.352%. For `Cc1ccc(CN2CCn3c(CNC(=O)c4cccn4C)cnc3C2)s1.O=C(O)C(F)(F)F`, the “Percent Effect” value was 7.209%. In the case of `COc1ccc2[nH]cc(C(=O)CNc3nc(C)cs3)c2c1.I`, the “Percent Effect” value is reported as 4.496%.
